# In PubChem BioAssay (EPA / NIEHS):
# Several values for one entry are separate records, joined by “and”; a condition that tells them apart may be missing. Equal values may be shown once. Records with an inconclusive call do not appear. Some structures have more than one record in an assay (separate samples or runs), and their calls can disagree. Activity calls are given as the source filed them. The calls were made as follows, unless noted: active = hit-call score of the fitted dose curve at least 0.9, where 1 is the maximum; inactive = score below 0.9.
# What was measured:
# [1] = read-out: Monocyte Chemoattractant Protein-1 (MCP1), CCL2 (gene 6347); assay: BSK_SAg_MCP1: BioMAP Diversity Plus: SAg Assay for Monocyte Chemoattractant Protein-1 (MCP1) Biomarker Activity (AID 2283090); settings: primary human HUVEC with PBMC; actives raise or lower the signal
# Procedure, shortened: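 Values derive from bidirectional fitting of ELISA-measured MCP1 against DMSO controls. Readings were taken 24 h after dosing human vascular endothelial cells co-cultured with peripheral blood mononuclear cells under superantigen stimulation.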
# [2] = read-out: E-selectin (Homo sapiens) (UniProt P16581); assay: BSK_SAg_Eselectin: BioMAP Diversity Plus: SAg Assay for Eselectin Biomarker Activity (AID 2283091); settings: primary human HUVEC with PBMC; actives raise or lower the signal
# Procedure, shortened: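 E-selectin ELISA readout at 24 h post-dosing in human umbilical vein endothelial cell/PBMC co-culture; gain or loss of signal fitted relative to DMSO baseline.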
# [3] = read-out: Monokine induced gamma interferon (MIG), CXCL9 (gene 4283); assay: BSK_SAg_MIG: BioMAP Diversity Plus: SAg Assay for Monokine induced gamma interferon (MIG) Biomarker Activity (AID 2283092); settings: primary human HUVEC with PBMC; actives raise or lower the signal
# Procedure, shortened: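 HUVEC plus human PBMC co-culture, chemicals dosed and MIG (CXCL9) quantified by ELISA at 24 h. Bidirectional curve fitting against DMSO as negative control and baseline, so both gain and loss of signal count as activity.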
# [4] = BSK_SAg_PBMCCytotoxicity: PBMC Cytotoxicity Assessment in the BioMAP Diversity Plus: SAg Assay (AID 2283093); settings: primary human HUVEC with PBMC;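 also: fitted both ways against DMSO so a hit may be loss or gain of signal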;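 as to AC50: PBMC superantigen activated with SEB plus TSST-1 one hour after compound addition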
# Procedure, shortened: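 PBMC viability by Alamar Blue reduction, fluorescence read at 546/580 nm after 6 h dye exposure. Cells were dosed 1 h before SEB plus TSST-1 activation (20 ng/mL final each), then held 90 h; endothelial/PBMC human co-culture.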
# [5] = read-out: Interleukin-8 (IL8), CXCL8 (gene 3576); assay: BSK_SAg_IL8: BioMAP Diversity Plus: SAg Assay for Interleukin-8 (IL8) Biomarker Activity (AID 2283094); settings: primary human HUVEC with PBMC; actives raise or lower the signal
# Procedure, shortened: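 ELISA readout of IL-8 from a superantigen-activated endothelial/PBMC primary human co-culture, taken 24 h post-dosing and fitted in both directions against DMSO; parallel SRB total-protein staining flags overt cytotoxicity.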
# [6] = BSK_SAg_SRB: Viability Assessment in the BioMAP Diversity Plus: SAg Assay (AID 2283096); settings: primary human HUVEC with PBMC;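 also: cells read one day after compound addition; hits may be either gain or loss of signal compared with DMSO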
# Procedure, shortened: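 Compounds were added to a human vascular co-culture of umbilical vein endothelium and PBMC. After 24 h, parallel cultures were fixed with 10% TCA, stained with 0.1% sulforhodamine B and read at 560 nm. Gain or loss of signal was fitted relative to DMSO.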
# [7] = BSK_SAg_Proliferation: Cell Proliferation Assessment in the BioMAP Diversity Plus: SAg Assay (AID 2283095); settings: primary human HUVEC with PBMC;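 also: relative cell number as total protein by SRB absorbance in sub-confluent culture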
# Procedure, shortened: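 Relative cell number in the endothelial cell/PBMC co-culture was quantified at 96 h by SRB staining (0.1% SRB, 10% TCA fixation, read at 560 nm). Curves were fitted in both directions relative to DMSO baseline.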
# [8] = biological target: human CYP2C9, CYP2C9 (gene 1559) (UniProt P11712); assay: NVS_ADME_hCYP2C9: NovaScreen (NVS) CYP450-related Enzyme Activity (ADME) Assay for human CYP2C9 (AID 2283108; active = hit-call score of the fitted dose curve at least 0.9, where 1 is the maximum)
# Sequence of human CYP2C9, CYP2C9 (gene 1559) (P11712 whole entry, looked up): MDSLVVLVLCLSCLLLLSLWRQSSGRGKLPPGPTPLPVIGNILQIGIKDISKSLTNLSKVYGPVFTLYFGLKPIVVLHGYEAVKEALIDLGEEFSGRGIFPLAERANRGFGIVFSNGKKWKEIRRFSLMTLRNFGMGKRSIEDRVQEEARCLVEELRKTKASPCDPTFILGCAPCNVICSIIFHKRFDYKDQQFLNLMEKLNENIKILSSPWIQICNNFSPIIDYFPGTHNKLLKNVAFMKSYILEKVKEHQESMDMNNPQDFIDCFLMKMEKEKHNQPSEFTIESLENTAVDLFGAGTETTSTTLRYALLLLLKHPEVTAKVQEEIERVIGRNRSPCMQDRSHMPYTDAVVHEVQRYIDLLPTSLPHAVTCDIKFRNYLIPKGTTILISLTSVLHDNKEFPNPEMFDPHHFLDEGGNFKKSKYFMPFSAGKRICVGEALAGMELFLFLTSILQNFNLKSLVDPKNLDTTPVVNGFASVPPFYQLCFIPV
# Procedure, shortened: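 Recombinant human CYP2C9 expressed in SF9 cells, fluorogenic substrate, fluorescence read 0.75 h after dosing. Chemicals first run in duplicate at 10 uM, with actives followed in concentration series; loss of signal versus acetonitrile baseline.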
# [9] = biological target: human CYP2D6, CYP2D6 (gene 1565) (UniProt P10635); assay: NVS_ADME_hCYP2D6: NovaScreen (NVS) CYP450-related Enzyme Activity (ADME) Assay for human CYP2D6 (AID 2283107; active = hit-call score of the fitted dose curve at least 0.9, where 1 is the maximum)
# Sequence of human CYP2D6, CYP2D6 (gene 1565) (P10635 whole entry, looked up): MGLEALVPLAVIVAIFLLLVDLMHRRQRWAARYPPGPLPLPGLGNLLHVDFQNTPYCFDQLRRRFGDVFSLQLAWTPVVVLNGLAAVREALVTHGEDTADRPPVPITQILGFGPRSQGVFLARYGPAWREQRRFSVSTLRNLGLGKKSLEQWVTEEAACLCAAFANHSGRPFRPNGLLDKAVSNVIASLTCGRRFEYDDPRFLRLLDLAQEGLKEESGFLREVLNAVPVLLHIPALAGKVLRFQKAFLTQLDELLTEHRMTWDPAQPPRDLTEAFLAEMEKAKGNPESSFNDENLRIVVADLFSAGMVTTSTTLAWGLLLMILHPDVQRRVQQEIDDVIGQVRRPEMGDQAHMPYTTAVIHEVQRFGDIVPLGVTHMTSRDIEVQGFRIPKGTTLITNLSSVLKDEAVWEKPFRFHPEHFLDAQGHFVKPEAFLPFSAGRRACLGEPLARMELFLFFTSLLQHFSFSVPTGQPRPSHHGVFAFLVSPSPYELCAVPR
# Procedure, shortened: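 Fluorescence intensity read 1 h post-dosing; insect-cell-expressed recombinant protein with fluorogenic substrate, no cells. Activity is scored as signal loss relative to acetonitrile baseline, first at a single 10 uM concentration in duplicate, then as concentration series for confirmed actives.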
# Sequence of E-selectin (Homo sapiens) (P16581 whole entry, looked up): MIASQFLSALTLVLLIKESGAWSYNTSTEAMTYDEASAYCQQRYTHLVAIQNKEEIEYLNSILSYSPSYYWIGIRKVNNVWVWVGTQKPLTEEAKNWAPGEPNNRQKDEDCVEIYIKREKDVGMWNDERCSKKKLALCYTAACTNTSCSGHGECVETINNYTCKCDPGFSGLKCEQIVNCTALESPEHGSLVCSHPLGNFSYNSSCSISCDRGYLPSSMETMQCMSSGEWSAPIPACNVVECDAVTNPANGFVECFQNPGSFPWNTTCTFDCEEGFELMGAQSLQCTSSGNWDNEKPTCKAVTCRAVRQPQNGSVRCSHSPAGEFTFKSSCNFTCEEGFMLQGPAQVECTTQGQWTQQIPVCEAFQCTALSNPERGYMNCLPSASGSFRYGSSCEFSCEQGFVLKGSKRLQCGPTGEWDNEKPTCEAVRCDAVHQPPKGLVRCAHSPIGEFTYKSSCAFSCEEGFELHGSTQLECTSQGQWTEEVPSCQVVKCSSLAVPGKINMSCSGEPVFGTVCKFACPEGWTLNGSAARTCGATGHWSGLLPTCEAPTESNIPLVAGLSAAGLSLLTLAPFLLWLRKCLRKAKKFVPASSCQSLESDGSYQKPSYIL
compound,measurement,setting,value
CCCCNc1ccccc1,outcome,[1],inactive
same,outcome,[2],inactive
same,outcome,[3],inactive
same,outcome,[4],inactive
same,outcome,[5],inactive
same,outcome,[6],inactive
OCCCC(F)(F)C(F)(F)C(F)(F)F,outcome,[1],inactive
same,outcome,[2],inactive
same,outcome,[3],inactive
same,outcome,[5],inactive
same,outcome,[6],inactive
O=C(O)C(F)(OC(F)(F)C(F)(OC(F)(F)C(F)(OC(F)(F)C(F)(F)C(F)(F)F)C(F)(F)F)C(F)(F)F)C(F)(F)F (stereo unspecified),outcome,[1],inactive
same,outcome,[2],inactive
same,outcome,[3],inactive
same,outcome,[5],inactive
same,outcome,[7],inactive
same,outcome,[6],inactive
O=C(O)C(F)(F)C(F)(F)C(F)(F)C(F)(F)C(F)(F)C(F)(F)C(F)(F)C(F)(F)C(F)(F)C(F)(F)C(F)(F)C(F)(F)F,outcome,[1],inactive
same,outcome,[3],inactive
same,outcome,[4],inactive
same,outcome,[5],inactive
same,outcome,[6],inactive
FC(F)(F)C(F)(F)C(F)(F)C(F)(F)C(F)(F)C(F)(F)C(F)(F)Br,outcome,[1],inactive
same,outcome,[3],inactive
same,outcome,[4],inactive
same,outcome,[5],inactive
same,outcome,[6],inactive
COC(=O)CCC(F)(F)C(F)(F)C(F)(F)C(F)(F)F,outcome,[1],inactive
same,outcome,[3],inactive
same,outcome,[4],inactive
same,outcome,[5],inactive
same,outcome,[7],inactive
same,outcome,[6],inactive
FC(F)(I)C(F)(F)C(F)(F)C(F)(F)I,outcome,[1],inactive
same,outcome,[3],inactive
same,AC50,[5],30 µM (active)
same,outcome,[5],inactive
same,outcome,[6],inactive
CCCCOCCOCCOC(=O)CCCCC(=O)OCCOCCOCCCC,outcome,[1],inactive
same,outcome,[2],inactive
same,outcome,[3],inactive
same,outcome,[5],inactive
same,outcome,[6],inactive
same,AC50,[8],3.07 µM (active)
O=C(O)C(F)(F)C(F)(F)C(F)(F)C(F)(F)F,outcome,[1],inactive
same,outcome,[2],inactive
same,outcome,[3],inactive
same,outcome,[5],inactive
same,outcome,[6],inactive
C=CC(=O)OCC(F)(F)C(F)(F)C(F)(F)C(F)(F)COC(=O)C=C,AC50,[1],27.9 µM (active) and 25.1 µM (active)
same,AC50,[3],20.6 µM (active) and 20.9 µM (active)
same,AC50,[5],16.8 µM (active) and 25 µM (active)
same,AC50,[6],44.6 µM (active) and 46.9 µM (active)
O=C(CC(=O)C(F)(F)C(F)(F)F)C(F)(F)F,outcome,[1],inactive
same,outcome,[2],inactive
same,outcome,[3],inactive
same,outcome,[4],inactive
same,outcome,[5],inactive
same,outcome,[6],inactive
O=C(O)C(F)(OC(F)(F)C(F)(OC(F)(F)C(F)(F)C(F)(F)F)C(F)(F)F)C(F)(F)F (stereo unspecified),outcome,[1],inactive
same,outcome,[3],inactive
same,outcome,[5],inactive
same,outcome,[6],inactive
CCc1c(Br)c(Br)c(Br)c(Br)c1Br,outcome,[1],inactive
same,outcome,[3],inactive
same,outcome,[4],inactive
same,outcome,[5],inactive
same,outcome,[6],inactive
O=C(O)C(F)(F)C(F)(F)C(F)(F)F,outcome,[1],inactive
same,outcome,[3],inactive
same,outcome,[4],inactive
same,outcome,[5],inactive
same,outcome,[6],inactive
FC(F)(F)C(F)(F)C(F)(F)C(F)(F)CCI,outcome,[1],inactive
same,outcome,[2],inactive
same,outcome,[3],inactive
same,outcome,[5],inactive
same,AC50,[7],30 µM (active)
same,outcome,[6],inactive
C=CC(F)(F)C(F)(F)C(F)(F)C(F)(F)C(F)(F)C(F)(F)C(F)(F)C(F)(F)F,outcome,[2],inactive
same,outcome,[3],inactive
same,outcome,[4],inactive
same,outcome,[5],inactive
same,outcome,[7],inactive
same,outcome,[6],inactive
C=CC/C=C/C/C=C/C/C=C/C,outcome,[1],inactive
same,outcome,[2],inactive
same,outcome,[3],inactive
same,outcome,[4],inactive
same,outcome,[5],inactive
same,outcome,[7],inactive
same,outcome,[6],inactive
FC(F)(F)C(F)(F)C(F)(F)C(F)(F)C(F)(F)C(F)(F)C(F)(F)C(F)(F)F,outcome,[1],inactive
same,outcome,[3],inactive
same,outcome,[4],inactive
same,outcome,[5],inactive
same,outcome,[6],inactive
FC(F)(F)C(F)(F)CNCC(F)(F)C(F)(F)F,outcome,[1],inactive
same,outcome,[2],inactive
same,outcome,[3],inactive
same,outcome,[4],inactive
same,outcome,[5],inactive
same,outcome,[6],inactive
OCC(F)(F)C(F)(F)C(F)(F)C(F)(F)C(F)(F)C(F)F,outcome,[1],inactive
same,outcome,[2],inactive
same,outcome,[3],inactive
same,outcome,[4],inactive
same,outcome,[5],inactive
same,outcome,[6],inactive
OCCCC(F)(F)C(F)(F)C(F)(F)C(F)(F)C(F)(F)C(F)(F)C(F)(F)F,AC50,[1],43.2 µM (active) and 46.3 µM (active)
same,AC50,[3],54 µM (active) and 50.8 µM (active)
same,AC50,[4],14.4 µM (active) and 14.8 µM (active)
same,AC50,[5],23.3 µM (active) and 50.1 µM (active)
same,AC50,[7],16.8 µM (active) and 16.3 µM (active)
same,AC50,[6],51.4 µM (active) and 44.9 µM (active)
CCCCCCOC(=O)c1ccccc1O,AC50,[1],27.6 µM (active) and 45.1 µM (active)
same,outcome,[3],inactive
same,AC50,[5],38.2 µM (active)
same,outcome,[5],inactive
same,AC50,[7],38.7 µM (active) and 45.4 µM (active)
same,AC50,[6],42.4 µM (active)
same,outcome,[6],inactive
CCCCCCCCC(F)(F)C(F)(F)C(F)(F)C(F)(F)C(F)(F)C(F)(F)F,outcome,[1],inactive
same,outcome,[2],inactive
same,outcome,[3],inactive
same,outcome,[4],inactive
same,outcome,[5],inactive
same,outcome,[7],inactive
same,outcome,[6],inactive
CCCCCCCCCCCCCCCC[N+](C)(C)Cc1ccccc1,AC50,[1],2.97 µM (active)
same,AC50,[2],20 µM (active)
same,AC50,[3],2.96 µM (active)
same,AC50,[4],1.17 µM (active)
same,AC50,[5],10 µM (active)
same,AC50,[7],0.456 µM (active)
same,AC50,[6],5.21 µM (active)
same,AC50,[9],0.401 µM (active)
C#C[C@]1(O)CC[C@H]2[C@@H]3CCc4cc(OC)ccc4[C@H]3CC[C@@]21C,outcome,[1],inactive
same,outcome,[3],inactive
same,outcome,[5],inactive
same,AC50,[7],30.4 µM (active)
same,outcome,[6],inactive
N=C(N)C(F)(F)C(F)(F)C(F)(F)C(F)(F)C(F)(F)C(F)(F)C(F)(F)F,AC50,[2],48.3 µM (active)
same,outcome,[2],inactive
same,AC50,[3],55.4 µM (active)
same,outcome,[3],inactive
same,AC50,[5],55.1 µM (active)
same,outcome,[5],inactive
same,AC50,[7],45 µM (active) and 47.4 µM (active)
same,AC50,[6],53 µM (active)
same,outcome,[6],inactive
CC(C)(C)C(=O)CC(=O)C(F)(F)C(F)(F)C(F)(F)F,outcome,[1],inactive
same,outcome,[3],inactive
same,outcome,[5],inactive
same,outcome,[6],inactive
O=C(O)C=C(C(F)(F)F)C(F)(F)F,AC50,[1],18.8 µM (active)
same,outcome,[1],inactive
same,AC50,[2],26.8 µM (active) and 22.9 µM (active)
same,outcome,[3],inactive
same,AC50,[5],30 µM (active) and 20 µM (active)
same,AC50,[7],43 µM (active) and 27.2 µM (active)
same,outcome,[6],inactive
NC(=O)C(F)(F)C(F)(F)C(F)(F)C(F)(F)F,outcome,[1],inactive
same,outcome,[2],inactive
same,outcome,[3],inactive
same,outcome,[4],inactive
same,outcome,[5],inactive
same,AC50,[7],30 µM (active)
same,outcome,[7],inactive
same,outcome,[6],inactive
O=C(O)C(F)(F)C(F)(F)OC(F)(F)F,outcome,[1],inactive
same,outcome,[2],inactive
same,outcome,[3],inactive
same,outcome,[4],inactive
same,outcome,[5],inactive
same,outcome,[7],inactive
same,outcome,[6],inactive
O=S(=O)(OCCOC(F)(F)F)C(F)(F)F,outcome,[1],inactive
same,outcome,[3],inactive
same,outcome,[5],inactive
same,outcome,[6],inactive
